This passage reports Potency results from PubChem BioAssay (NCATS).

Inconclusive results are not listed. Where a call stands in place of a potency, no number is given. The source made the active and inactive calls. Calls follow the shape of the dose curve; as a rule, active = well fitted inhibition curve with a large enough effect; inconclusive = small, poorly fitted or top-dose-only effect; inactive = no such curve, though single readings can be large or run the other way.
Potency is read from the fitted curve at half-maximal effect.

The assay is described as follows: qHTS to identify inhibitors of the type 1 interferon - major histocompatibility complex class I in skeletal muscle: primary screen against the NCATS Mechanism Interrogation Plate v5.0 (MIPE) Libary (AID 1347411). Also: nearly all actives have a fitted effect of over 65% in size. To be noted: iHSKM cells + IFN-b, HiBiT-tagged MHC-I luminescence, 24 h; series mostly up to 45.8 µM. The procedure, abridged:
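Cells were genome-edited human myoblasts carrying a HiBit tag on endogenous HLA-B. They were treated with IFN-beta (4.0 ng/ml) and titrated compounds (top 46 uM) for 24 hrs before lytic HiBiT detection.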
As to `CCNC(=O)c1noc(-c2cc(C(C)C)c(O)cc2O)c1-c1ccc(CN2CCOCC2)cc1`, the Potency is 0.0415 µM (active). The same measure for `COc1ccc(-c2oc3c(CC=C(C)C)c(O)cc(O)c3c(=O)c2O)cc1`: “inactive”; for `CC(C)(OCc1nn(Cc2ccccc2)c2ccccc12)C(=O)O`: “inactive”; for `CCC(=O)NCC[C@@H]1CCc2ccc3c(c21)CCO3`: “inactive”. With `Cc1nc2c([nH]1)CCN(C(=O)c1ccc(NC(=O)c3ccccc3-c3ccccc3)cc1)c1ccccc1-2`, the Potency entry is “inactive”.

Turning to `CC(C)(F)C[C@H](N[C@@H](c1ccc(-c2ccc(S(C)(=O)=O)cc2)cc1)C(F)(F)F)C(=O)NC1(C#N)CC1`, the Potency entry was “inactive”. The same measure for `O=C1C(c2c(O)[nH]c3ccccc23)=Nc2ccccc21`: “inactive”; for `NC(=O)c1noc([C@H](CCCC2CCCCC2)CC(=O)NO)n1`: “inactive”; for `Cc1cccc(-c2[nH]c(C(C)(C)C)nc2-c2ccc3c(c2)OCO3)n1`: “inactive”. With `CCOc1ccccc1N=Nc1c(C)[nH]n(-c2nc(-c3ccccc3)cs2)c1=O`, the Potency entry is “inactive”.

On to `O=C(CC12CC3CC(CC(C3)C1)C2)Nc1cccc2nc(NCCNCCO)ccc12`, for which the Potency entry was “inactive”. For `C[C@H](c1ccc(F)cc1CCCC(=O)O)N(c1cc(F)ccc1F)S(=O)(=O)c1ccc(Cl)cc1`, the Potency result is “inactive”. On to `CCC(C)SSc1ncc[nH]1` (stereo not drawn), for which the Potency entry was “inactive”. To `CC(C)CNc1ccnc(NCc2csc(-c3ccccc3)n2)n1` belongs 16.5 µM (active). In the case of `CCn1c(-c2nonc2N)nc2cncc(CNC3CCNCC3)c21`, the Potency entry is “inactive”. With `O=C(O)CCC=CCC[C@@H]1[C@H](N2CCCCC2)[C@@H](O)C[C@@H]1OCc1ccc(-c2ccccc2)cc1`, the Potency result is “inactive”.

Turning to `CC[C@H](C=C[C@@H](C)[C@H]1CC[C@H]2[C@@H]3CC=C4C[C@@H](O)CC[C@]4(C)[C@@H]3CC[C@]12C)C(C)C`, the Potency entry was “inactive”. In the case of `NCC1CCC(C(=O)O)CC1` (stereo not drawn), the Potency entry is “inactive”. With `Cc1ccc(S(=O)(=O)OCC(=O)Nc2ccc(C(=O)O)c(O)c2)cc1`, the Potency entry is “inactive”. To `Nc1[nH]nc2nnc(-c3c(-c4ccccc4)nn4ccccc34)cc12` belongs “inactive”; to `CCCCc1ccc(NS(=O)(=O)c2ccc(C)c(C(=O)N3CCN(c4cccc(C)c4C)CC3)c2)cc1`, “inactive”; to `CN(C)CCCNC(=O)c1ccc(-c2cc(O)c3ncccc3c2)cc1`, “inactive”.

With `c1ccc(CNc2nc(N3CCOc4ccccc43)nc3c2CCCC3)cc1`, the Potency entry was “inactive”.

In the case of `CN1CCC(COc2cnc(-c3cccc(Cn4nc(-c5cccc(C#N)c5)ccc4=O)c3)nc2)CC1`, the Potency entry was “inactive”. With `CCC[C@H](N[C@@H](C)C(=O)N1[C@@H]2CCCC[C@H]2C[C@H]1C(=O)O)C(=O)OCC`, the Potency entry was “inactive”. The same measure for `CC(=O)Nc1cccc(-n2c(=O)n(C3CC3)c(=O)c3c(Nc4ccc(I)cc4F)n(C)c(=O)c(C)c32)c1`: “inactive”.

For `CC1=C(CC(=O)O)c2cc(F)ccc2C1=Cc1ccc(S(C)=O)cc1` (stereo not drawn), the Potency result was “inactive”. To `CN(C)CCOc1cc(-c2cn[nH]c2)ccc1NC(=O)C1COc2ccccc2O1` (stereo not drawn) belongs “inactive”.
